Results taken from the supplement of paper PMC10849652.
Of roughly 8,800 targets only a part is listed; those with a hit were picked by preference. About 0.5% of all pairs of compound and target were hits. Unmarked numbers belong to inactive results.

compound: CCn1cc(-c2ccnc3[nH]c(-c4cccc(CN(C)C)c4)cc23)c(-c2ccc(NC(=O)N(C)C)cc2)n1; assay: log2 fold change, soluble protein after heating vs DMSO (PISA); higher = thermal stabilisation; K562 lysate, 10 uM; active = over 0.2 and 3.5 SD of the protein, either way, in both replicates (recomputed)
Outline: (§1)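 K562 pellets were dounce-homogenised in PBS pH 7.4 containing 1 mM MgCl2, and the crude extract, at 1 mg/mL protein, was exposed to 10 μM compound for 30 min. Aliquots were heated for 3 min across 48°C-58°C, pooled, brought to 0.5% NP-40 at 4°C and spun at 21,000xg for 90 min, with the supernatant taken as soluble protein. TMTpro 16plex LC-MS/MS with equalised channel sums quantified that protein. Values are log-two fold changes in thermal stability relative to solvent controls, taken from duplicates.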

UniProt Q99871, sequence (Q99871 whole entry, looked up): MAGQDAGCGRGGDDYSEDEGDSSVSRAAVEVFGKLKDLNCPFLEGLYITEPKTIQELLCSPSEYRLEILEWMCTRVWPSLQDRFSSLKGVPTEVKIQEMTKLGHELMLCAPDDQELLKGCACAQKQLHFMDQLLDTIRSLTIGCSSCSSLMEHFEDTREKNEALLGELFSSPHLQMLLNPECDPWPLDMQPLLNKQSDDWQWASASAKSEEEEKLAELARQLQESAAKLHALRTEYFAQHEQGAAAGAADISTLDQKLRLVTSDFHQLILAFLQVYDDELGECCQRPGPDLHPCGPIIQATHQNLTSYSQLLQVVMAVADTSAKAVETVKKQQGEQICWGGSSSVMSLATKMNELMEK
UniProt Q9ULR0, sequence (Q9ULR0 whole entry, looked up): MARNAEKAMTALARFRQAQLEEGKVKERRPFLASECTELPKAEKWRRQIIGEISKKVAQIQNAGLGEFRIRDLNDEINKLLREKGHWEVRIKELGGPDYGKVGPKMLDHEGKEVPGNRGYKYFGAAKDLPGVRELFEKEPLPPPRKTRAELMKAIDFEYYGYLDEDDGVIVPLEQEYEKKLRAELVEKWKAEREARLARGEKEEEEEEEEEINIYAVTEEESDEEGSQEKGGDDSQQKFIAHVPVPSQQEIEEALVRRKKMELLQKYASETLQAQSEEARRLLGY
UniProt P13598, sequence (P13598 whole entry, looked up): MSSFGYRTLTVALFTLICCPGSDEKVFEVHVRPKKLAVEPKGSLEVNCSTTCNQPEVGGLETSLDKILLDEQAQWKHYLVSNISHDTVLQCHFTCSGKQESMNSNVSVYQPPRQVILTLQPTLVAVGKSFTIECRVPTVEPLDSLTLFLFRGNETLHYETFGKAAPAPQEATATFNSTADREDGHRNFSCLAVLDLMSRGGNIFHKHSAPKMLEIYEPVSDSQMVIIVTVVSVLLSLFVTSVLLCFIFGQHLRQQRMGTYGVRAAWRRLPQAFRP
UniProt Q9H0C8, sequence (Q9H0C8 whole entry, looked up): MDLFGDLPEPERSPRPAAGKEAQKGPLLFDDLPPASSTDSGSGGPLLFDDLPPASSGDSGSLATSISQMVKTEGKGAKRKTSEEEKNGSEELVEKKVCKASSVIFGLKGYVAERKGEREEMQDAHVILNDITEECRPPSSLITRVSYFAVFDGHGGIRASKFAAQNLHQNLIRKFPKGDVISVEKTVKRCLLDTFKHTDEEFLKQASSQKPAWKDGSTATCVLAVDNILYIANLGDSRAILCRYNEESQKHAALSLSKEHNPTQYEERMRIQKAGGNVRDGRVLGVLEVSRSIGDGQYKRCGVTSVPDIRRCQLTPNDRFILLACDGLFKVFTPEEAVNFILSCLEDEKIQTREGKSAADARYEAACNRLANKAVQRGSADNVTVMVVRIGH
UniProt Q9UGL1, sequence (Q9UGL1 whole entry, looked up): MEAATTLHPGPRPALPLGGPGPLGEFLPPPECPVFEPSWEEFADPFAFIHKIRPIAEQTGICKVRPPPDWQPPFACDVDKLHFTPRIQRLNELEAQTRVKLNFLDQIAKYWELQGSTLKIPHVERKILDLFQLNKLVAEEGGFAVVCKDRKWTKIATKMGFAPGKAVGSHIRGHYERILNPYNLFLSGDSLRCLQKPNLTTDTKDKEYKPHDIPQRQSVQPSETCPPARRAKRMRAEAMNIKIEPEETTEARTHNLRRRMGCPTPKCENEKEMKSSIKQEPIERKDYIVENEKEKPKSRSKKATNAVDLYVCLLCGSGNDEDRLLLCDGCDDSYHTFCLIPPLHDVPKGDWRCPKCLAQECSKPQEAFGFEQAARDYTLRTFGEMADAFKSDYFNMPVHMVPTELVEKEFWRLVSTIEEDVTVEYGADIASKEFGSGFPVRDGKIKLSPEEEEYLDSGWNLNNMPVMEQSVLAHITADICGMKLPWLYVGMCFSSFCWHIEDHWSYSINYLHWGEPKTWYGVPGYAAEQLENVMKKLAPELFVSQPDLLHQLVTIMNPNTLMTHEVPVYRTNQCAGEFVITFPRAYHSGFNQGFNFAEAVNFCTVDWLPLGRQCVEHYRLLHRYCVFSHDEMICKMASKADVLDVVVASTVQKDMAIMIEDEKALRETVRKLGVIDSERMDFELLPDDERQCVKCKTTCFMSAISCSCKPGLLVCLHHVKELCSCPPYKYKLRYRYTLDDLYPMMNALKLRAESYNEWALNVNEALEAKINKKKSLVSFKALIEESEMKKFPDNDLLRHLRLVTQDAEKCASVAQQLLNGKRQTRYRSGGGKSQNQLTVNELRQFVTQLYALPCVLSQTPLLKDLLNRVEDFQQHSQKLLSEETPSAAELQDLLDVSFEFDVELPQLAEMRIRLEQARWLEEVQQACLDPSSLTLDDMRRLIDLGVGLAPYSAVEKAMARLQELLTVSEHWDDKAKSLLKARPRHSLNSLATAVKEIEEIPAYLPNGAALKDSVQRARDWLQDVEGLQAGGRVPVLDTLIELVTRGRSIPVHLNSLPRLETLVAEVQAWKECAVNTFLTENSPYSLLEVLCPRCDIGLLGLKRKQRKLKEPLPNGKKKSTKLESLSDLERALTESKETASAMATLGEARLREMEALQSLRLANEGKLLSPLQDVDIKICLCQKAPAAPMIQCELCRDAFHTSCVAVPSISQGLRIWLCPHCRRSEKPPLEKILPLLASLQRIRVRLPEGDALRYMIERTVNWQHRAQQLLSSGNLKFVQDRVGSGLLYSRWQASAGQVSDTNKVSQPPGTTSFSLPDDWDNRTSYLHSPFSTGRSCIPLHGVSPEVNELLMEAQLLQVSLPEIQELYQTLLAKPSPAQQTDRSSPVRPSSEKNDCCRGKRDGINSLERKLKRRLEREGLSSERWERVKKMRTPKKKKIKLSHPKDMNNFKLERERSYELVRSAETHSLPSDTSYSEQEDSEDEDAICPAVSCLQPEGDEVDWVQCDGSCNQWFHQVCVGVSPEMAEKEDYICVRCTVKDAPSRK
UniProt P15104, sequence (P15104 whole entry, looked up): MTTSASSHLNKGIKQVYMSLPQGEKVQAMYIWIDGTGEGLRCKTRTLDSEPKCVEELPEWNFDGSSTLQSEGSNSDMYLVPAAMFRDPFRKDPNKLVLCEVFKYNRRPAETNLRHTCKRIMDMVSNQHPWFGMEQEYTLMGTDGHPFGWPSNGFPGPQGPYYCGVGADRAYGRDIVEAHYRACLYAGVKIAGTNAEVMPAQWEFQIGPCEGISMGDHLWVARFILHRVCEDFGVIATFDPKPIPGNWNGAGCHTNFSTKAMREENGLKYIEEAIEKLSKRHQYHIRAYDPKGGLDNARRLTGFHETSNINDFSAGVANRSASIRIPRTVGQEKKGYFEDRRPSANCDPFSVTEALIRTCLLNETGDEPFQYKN
UniProt P49448, sequence (P49448 whole entry, looked up): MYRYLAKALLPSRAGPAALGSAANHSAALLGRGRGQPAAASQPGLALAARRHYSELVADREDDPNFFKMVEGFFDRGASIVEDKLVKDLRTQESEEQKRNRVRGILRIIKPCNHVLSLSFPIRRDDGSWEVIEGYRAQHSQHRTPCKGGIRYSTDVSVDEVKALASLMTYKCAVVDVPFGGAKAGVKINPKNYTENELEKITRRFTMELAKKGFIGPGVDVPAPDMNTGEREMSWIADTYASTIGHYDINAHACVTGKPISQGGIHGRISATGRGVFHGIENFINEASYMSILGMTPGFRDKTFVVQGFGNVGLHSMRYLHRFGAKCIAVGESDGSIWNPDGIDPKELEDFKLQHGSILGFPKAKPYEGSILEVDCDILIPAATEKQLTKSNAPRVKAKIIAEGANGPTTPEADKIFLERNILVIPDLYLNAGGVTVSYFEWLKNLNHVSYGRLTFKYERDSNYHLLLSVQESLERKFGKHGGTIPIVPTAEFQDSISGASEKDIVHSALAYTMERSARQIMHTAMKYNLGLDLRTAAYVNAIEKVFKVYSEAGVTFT
UniProt Q68E01, sequence (Q68E01 whole entry, looked up): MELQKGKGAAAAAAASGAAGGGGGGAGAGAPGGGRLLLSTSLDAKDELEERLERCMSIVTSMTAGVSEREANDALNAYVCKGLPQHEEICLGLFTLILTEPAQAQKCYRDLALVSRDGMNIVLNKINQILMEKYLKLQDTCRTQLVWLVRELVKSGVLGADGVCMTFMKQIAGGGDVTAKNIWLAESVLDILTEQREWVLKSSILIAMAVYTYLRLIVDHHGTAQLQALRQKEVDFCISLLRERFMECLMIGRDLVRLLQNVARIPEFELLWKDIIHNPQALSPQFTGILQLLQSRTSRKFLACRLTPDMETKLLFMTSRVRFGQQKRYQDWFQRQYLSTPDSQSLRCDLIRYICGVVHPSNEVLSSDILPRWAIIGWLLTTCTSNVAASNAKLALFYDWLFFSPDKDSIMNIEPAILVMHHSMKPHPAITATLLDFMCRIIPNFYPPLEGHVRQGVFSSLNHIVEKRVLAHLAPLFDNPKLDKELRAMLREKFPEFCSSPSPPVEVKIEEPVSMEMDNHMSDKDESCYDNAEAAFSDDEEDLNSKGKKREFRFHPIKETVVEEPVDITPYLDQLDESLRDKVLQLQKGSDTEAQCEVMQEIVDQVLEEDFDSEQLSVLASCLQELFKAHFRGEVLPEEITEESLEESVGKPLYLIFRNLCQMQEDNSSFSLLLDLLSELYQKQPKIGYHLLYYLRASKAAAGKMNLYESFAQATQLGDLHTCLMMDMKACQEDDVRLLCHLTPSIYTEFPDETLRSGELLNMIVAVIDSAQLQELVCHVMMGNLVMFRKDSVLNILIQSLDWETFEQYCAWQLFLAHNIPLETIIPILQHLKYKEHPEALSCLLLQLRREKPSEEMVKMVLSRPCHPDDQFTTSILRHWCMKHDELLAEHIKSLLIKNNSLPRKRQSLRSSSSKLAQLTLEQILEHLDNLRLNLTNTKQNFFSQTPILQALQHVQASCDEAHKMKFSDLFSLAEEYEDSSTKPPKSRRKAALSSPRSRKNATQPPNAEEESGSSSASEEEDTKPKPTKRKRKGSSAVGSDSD
UniProt Q9BUE6, sequence (Q9BUE6 whole entry, looked up): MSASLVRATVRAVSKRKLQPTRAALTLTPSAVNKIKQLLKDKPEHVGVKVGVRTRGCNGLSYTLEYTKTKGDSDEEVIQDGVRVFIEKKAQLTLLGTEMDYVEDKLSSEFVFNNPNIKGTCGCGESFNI

Row | Target | log2 fold change
1 | GLYR1 (UniProt Q49A26) | -0.088
2 | HMGCS1 (UniProt Q01581) | -0.005
3 | GSTM4 (UniProt Q03013) | -0.114
4 | KARS1 (UniProt Q15046) | 0.046
5 | GTF2H4 (UniProt Q92759) | 0.063
6 | HAUS7 isoform 2 (UniProt Q99871) | 0.073
7 | GSE1 (UniProt Q14687) | -0.074
8 | INTS10 (UniProt Q9NVR2) | 0.14
9 | GMDS (UniProt O60547) | 0.019
10 | HDHD5 (UniProt Q9BXW7) | 0
11 | GLUD2 (UniProt P49448) | -0.024
12 | ILKAP (UniProt Q9H0C8) | 0.016
13 | HSPA14 (UniProt Q0VDF9) | 0.04
14 | GLUL (UniProt P15104) | 0.326
15 | GSK3A (UniProt P49840) | -0.133
16 | GRK6 isoform 2 (UniProt P43250) | -0.136
17 | GRK2 (UniProt P25098) | -0.054
18 | KDM5C (UniProt P41229) | -0.028

Row | Target | log2 fold change
19 | ILK (UniProt Q13418) | -0.034
20 | HLTF (UniProt Q14527) | -0.024
21 | INTS7 (UniProt Q9NVH2) | 0.027
22 | ICAM2 (UniProt P13598) | 0.426 (active)
23 | HSP90AA4P (UniProt Q58FG1) | 0.26
24 | HMGB2 (UniProt P26583) | 0.283 (active)
25 | HDAC3 (UniProt O15379) | 0.023
26 | GTF3C5 isoform 3 (UniProt Q9Y5Q8) | -0.025
27 | ISY1 isoform 1 (UniProt Q9ULR0) | -0.101
28 | HEATR6 (UniProt Q6AI08) | -0.001
29 | H4C1 (UniProt P62805) | 0.268
30 | ILRUN (UniProt Q9H6K1) | -0.109
31 | ISCA1 isoform 2 (UniProt Q9BUE6) | 0.425 (active)
32 | KDM5B isoform 2 (UniProt Q9UGL1) | -0.107
33 | INTS3 (UniProt Q68E01) | 0.072
34 | GSTCD (UniProt Q8NEC7) | -0.055
35 | HSPB1 (UniProt P04792) | 0.005
36 | INPPL1 (UniProt O15357) | -0.017

compound: CN1CCC(CNc2ccc3ncc(-c4cccc(OC(F)(F)F)c4)n3n2)CC1; assay: as above
Outline: as §1

Row | Target | log2 fold change
37 | GLYR1 (UniProt Q49A26) | 0.038
38 | HMGCS1 (UniProt Q01581) | 0.009
39 | GSTM4 (UniProt Q03013) | 0.038
40 | KARS1 (UniProt Q15046) | -0.052
41 | GTF2H4 (UniProt Q92759) | -0.075
42 | HAUS7 isoform 2 (UniProt Q99871) | -0.173
43 | GSE1 (UniProt Q14687) | -0.009
44 | INTS10 (UniProt Q9NVR2) | -0.054
45 | GMDS (UniProt O60547) | 0.042
46 | HDHD5 (UniProt Q9BXW7) | 0.011
47 | GLUD2 (UniProt P49448) | 0.046
48 | ILKAP (UniProt Q9H0C8) | 0
49 | HSPA14 (UniProt Q0VDF9) | -0.021
50 | GLUL (UniProt P15104) | -0.058
51 | GSK3A (UniProt P49840) | 0.154
52 | GRK6 isoform 2 (UniProt P43250) | 0.614 (active)
53 | GRK2 (UniProt P25098) | -0.016
54 | KDM5C (UniProt P41229) | -0.059

Row | Target | log2 fold change
55 | ILK (UniProt Q13418) | -0.019
56 | HLTF (UniProt Q14527) | 0.073
57 | INTS7 (UniProt Q9NVH2) | 0.039
58 | ICAM2 (UniProt P13598) | -0.031
59 | HSP90AA4P (UniProt Q58FG1) | 0.041
60 | HMGB2 (UniProt P26583) | -0.273 (active)
61 | HDAC3 (UniProt O15379) | 0.052
62 | GTF3C5 isoform 3 (UniProt Q9Y5Q8) | 0.017
63 | ISY1 isoform 1 (UniProt Q9ULR0) | 0.02
64 | HEATR6 (UniProt Q6AI08) | -0.008
65 | H4C1 (UniProt P62805) | -0.01
66 | ILRUN (UniProt Q9H6K1) | 0.067
67 | ISCA1 isoform 2 (UniProt Q9BUE6) | -0.21
68 | KDM5B isoform 2 (UniProt Q9UGL1) | -0.034
69 | INTS3 (UniProt Q68E01) | -0.018
70 | GSTCD (UniProt Q8NEC7) | -0.015
71 | HSPB1 (UniProt P04792) | -0.042
72 | INPPL1 (UniProt O15357) | -0.06
